Measurements: the supplement of paper PMC11417369
± gives the standard deviation of the averaged measurements. Whole data set: some 25,000 sequences, median “ln(normalized median fluorescence intensity)” near 8.9, cut for the highest 2% near 10. The list comes from a sample in which the highest values are over-represented; it also holds similar and randomly drawn sequences.

These sequences were tested on PfAP2-LT AP2 domain (GST-tagged) (assay: gcPBM binding intensity (ln(normalized median fluorescence intensity)); higher = stronger DNA binding).
Outline: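 Using an Agilent 4 × 180k array, primer-extended double-stranded 36-bp intergenic genomic probes and negative controls were exposed for 1 h to GST-fused P. falciparum DNA-binding domains expressed in E. coli. Binding was carried out in 1× PBS with 1% milk, 0.2 mg/ml BSA, 0.5% salmon testes DNA and 0.03% Triton X-100, and protein was detected with Alexa488 anti-GST antibody and a 488 nm scan. Binding intensity is the highest Masliner-normalised natural-log median intensity across replicate spots of either probe orientation.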

Sequence | gcPBM binding intensity (ln)
ATAAAAATATATGAAACACACAGTTTCTATAAGAAA [CACACA_site4156] | 8.68 ± 0.47
CTCTTGTCATTTTGCACACACACATGGATAGGTTAT [CACACA_site5655] | 9.81 ± 0.33
CAAGGACAATTTACAAACATAATATATGTATATATA [TGCATGCA_negctrl_site5] | 8.66 ± 0.55
TACATATGAAAATACACACATACATACATATATATA [CACACA_site1673] | 9.21 ± 0.34
GTTTGGTGGTGTTTTGGTACGTACGGGGGTGTATGT [XGTACX_site1211] | 9.88 ± 0.16
TCAAACGGTTAAATATGTACATATATATATATATAT [XGTACX_site2339] | 9.695 ± 0.0071
TAATATACATAATAATGTACATATTTTCATATATAC [XGTACX_site6913] | 8.74 ± 0.35
AAAAAAAAAAAAGAAACACACACATATATATATATA [CACACA_site8525] | 9.94 ± 0.3
TATATATATATATATATACACACTATATAATTCAAA [CACACA_site1023] | 9.67 ± 0.042
TATATACACATATATAAACACACAAAAAAAAAAAAA [CACACA_site8626] | 8.89 ± 0.4
CATACATAGAAACACACACACACACCCACCCACAAA [CACACA_site494] | 10.19 ± 0.028
CATACACATACACATACACACGCATAGAAACATACG [CACACA_site8666] | 9.55 ± 0.51
TTATATTAAACAAACACACACATATAAATATAAATA [CACACA_site7174] | 9.23 ± 0.3
AAAAAAAAAAAACACACACACACACCCATACATACA [CACACA_site707] | 10.4 ± 0.14
TACAGACTAAAATACACACACACACGCACATATATA [CACACA_site7875] | 10.2 ± 0.18
ATGAATAAAAAAGGTGGTACATATATATATATATAT [XGTACX_site7893] | 9.82 ± 0.11
AAAATTAACCGTAACACACACACATATATATATATA [CACACA_site3964] | 9.96 ± 0.28
AGGACAAGGGTTACATGTACATATATATATATATAT [XGTACX_site901] | 10.2 ± 0.14
TATACACACAGACATGCATGCACATATATATATACA [TGCATGCA_site30] | 9.54 ± 0.42

Sequence | gcPBM binding intensity (ln)
TATATATATAGACACACACACATATAAATAAATAAA [CACACA_site444] | 9.56 ± 0.34
AATAAACATATATACACACACAAAAAAAAAAACATA [CACACA_site424] | 9.59 ± 0.5
TAATTAACCTATGCATTCATATAGATACATAAATAT [CACACA_negctrl_site885] | 8.72 ± 0.51
TAACAAAAAGCACTTAGTACATATATATATATATAT [XGTACX_site1099] | 9.88 ± 0.44
CACAAAAAAAATTATACACACACACCCATATATATA [CACACA_site8255] | 9.82 ± 0.11
ATATATATATATTCCACACACACACCCAAAAAAAAA [CACACA_site3649] | 9.745 ± 0.05
AATAAATATAAATAAATAAATATATATATATATTTG [CACACA_negctrl_site1486] | 8.56 ± 0.4
TAAGACATGATATATACACACCTTGTTTTAATTTTC [CACACA_site5282] | 8.86 ± 0.45
AAGAACAGAACGTACACACACATATATATATATATA [CACACA_site3457] | 10.2 ± 0.28
TAATAATAGTCTAATACATGCATCGATAACGGAACT [TGCATGCA_site98] | 8.82 ± 0.32
AAAAAAAACAGACACACACACAAATACATACACAAA [CACACA_site705] | 9.72 ± 0.31
TGTTTTTTATATTACTGTACATGTTTTGGAATAATA [XGTACX_site4716] | 8.75 ± 0.4
ATAGGTGAATACTAATATAAATTCAAGAGGGAAAAG [CACACA_negctrl_site720] | 8.9 ± 0.55
TGTACCTACAAAATATGATATATTTTTATAAATTGT [XGTACX_negctrl_site498] | 8.51 ± 0.47
AAAGAAAAAAAAAACACACACACACCCATTCAATAT [CACACA_site38] | 10.29 ± 0.035
TAAAATTTATAAACTACACACATATATATAGTAATA [CACACA_site3728] | 8.8 ± 0.42
GGAAACACAATATATACACACATATATATATATATA [CACACA_site235] | 10.1 ± 0.021
AAAAGGAACAGACACACACACATATATATATATATA [CACACA_site3587] | 10.3 ± 0.29
ATTTTTTTGGAATTCACACACAAAAAAAAAAATAAA [CACACA_site2081] | 8.79 ± 0.47

Sequence | gcPBM binding intensity (ln)
TACACAAGCAGACACACACACATATAGATTTATATA [CACACA_site6715] | 9.65 ± 0.35
GAATACACCACGCACACACACTTGAGAAAAAATAAA [CACACA_site7747] | 9.66 ± 0.47
TATATAATTATAAGAACACACATATATATATATATA [CACACA_site2472] | 9.6 ± 0.16
TTTTGGTATACGTAATTATATAATATGTTAATCAAT [CACACA_negctrl_site645] | 8.61 ± 0.36
TATACCTTTTTATTCACACATATATGTCATATGTCA [CACACA_site5423] | 9.28 ± 0.5
AAAATACACGCATACACACACACACCGACACATATA [CACACA_site4523] | 10.4 ± 0.28
ATACAATAAAGGTGTACACATATATGATGCAAGATG [CACACA_site5897] | 9.29 ± 0.52
TAATTATATAAATACACACACATACACCCAAATAAA [CACACA_site5819] | 9.8 ± 0.2
TTCATTTTTTAAGCATCACACACGAAAGAACAAAGT [CACACA_site1122] | 8.98 ± 0.33
CACAAAAGTAAGCACGCACACACAACCTGAAATAAA [CACACA_site166] | 9.59 ± 0.44
ATATGTTAAATTATTCGTACGTAAAAAAAAATGGAT [XGTACX_site3465] | 8.81 ± 0.37
CAGTGCCAAATTAGCACACACATATATACATGAATT [CACACA_site2814] | 9.3 ± 0.38
ATATTTATATATATCATACACACTAATATGTATATT [CACACA_site3409] | 8.95 ± 0.42
ATATAAAGAAAAGGAACACACAAATATATATATATA [CACACA_site463] | 9.56 ± 0.25
CATACACCCAGACACACACACATATATATATATATA [CACACA_site634] | 10.3 ± 0.17
AATTAAATGATTTATACATGCATATAAATATAAATA [TGCATGCA_site579] | 8.71 ± 0.43
TGGGAAGGGTGGGAAACTTTATCAAAAACTTATTAC [GTGCAC_negctrl_site16] | 8.98 ± 0.24
AGATCATAATATTATACACACATTATATATCTGTAA [CACACA_site4925] | 9.14 ± 0.26
